Screening results as filed in PubChem BioAssay.
Shown are actives, neighbours in structure and some others; about 1.3% of the full set was active somewhere.
TRPML1 inh: human mucolipin-1 channel inhibition; AID 624415; 390,000 compounds, 0.02% hits; activity change, negative = inhibition, % (concentration not given with the values); TRPML1-inducible cells, Ca2+ dye fluorescence, FDSS; hits give low values; inhibition of EC80 agonist-evoked calcium signal; in the data active = activity change below about -50%; inconclusive = between about -30% and that limit;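 also: stimulus is agonist 54-4 at its EC80 concentration; % is scaled to controls: 0 for no effect and ±100 for the full control effect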
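TRPML1-DL cells, Tet-induced overnight (~16 h, 37 °C) at 1,500 cells/well, were loaded with Ca8 no-wash dye plus quencher for 45-90 min at room temperature. Compounds were pinned during FDSS kinetic reading; agonist 54-4 at EC80 (4 uM final) then added.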
TRPML1 ag: activates the human TRPML1 channel | Q9GZU1 | TRPML1-expressing cells, Ca2+ dye fluorescence, FDSS | activation, % (concentration not given with the values) | 410,000 compounds, 0.12% hits; in the data active = activation above about 50%; inconclusive = mostly about 30% to 49%; also: 0% is about no effect
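Cells: TRPML1-DL, 1X Tet inducer, ~16 h at 37 degrees C/5% CO2. Dye: ABD Ca8 no-wash + quencher, 45-90 min RT. Read: 10 s baseline, compound add, 110 s agonist phase; 54-4 EC80 (4uM final), 110 s antagonist phase.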
hERG WT inh: KCNH2 (human, wildtype) channel inhibition | 340,000 compounds, 0.37% hits | activity change, % at 1.84 µM | AID 720551 | U2OS, BacMam KCNH2, thallium flux FluxOr; hits give low values | Q12809;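 active = maximum activity change below -70%; inconclusive = maximum activity change between -70% and -50%; inactive = maximum activity change above -50%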; also: % is scaled to controls: 0 for no effect and ±100 for the full control effect
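U2OS cells were transduced with wild-type KCNH2 virus (2.03 x 10^8 / mL) for 4 h at room temperature, then cultured overnight at 37 C. Thallium flux was read with FluxOr dye. Rate constants were normalized to DMSO controls.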
TRPV1 agonist: agonists of human vanilloid receptor 1 (TRPV1); Q8NER1; TRPV1-expressing cells, Fluo-8 calcium influx, agonist mode; activation, % at 8.33 µM; 320,000 compounds, 0.19% hits; AID 540275; in the data active = activation above about 80%; inconclusive = between about 30% and that limit; also: 0% is about no effect
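Fluo-8 calcium influx in TRPV1-expressing cells, kinetic read (ex 480/em 520 nm). Compound added and read 3 min for agonist activity, followed by capsaicin at EC20 final and 2 min further read for enhancement.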
TRPV1 PAM: potentiators of human vanilloid receptor 1 (TRPV1). potentiation, % at 8.33 µM. TRPV1-expressing cells, Fluo-8 calcium influx, capsaicin EC20 potentiation. Q8NER1. 320,000 compounds, 0.02% hits; in the data active = potentiation above about 80%; inconclusive = between about 30% and that limit; also: 0% is about no effect
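Fluo-8 calcium influx in TRPV1-expressing cells, kinetic read (ex 480/em 520 nm). Compound added and read 3 min for agonist activity, followed by capsaicin at EC20 final and 2 min further read for enhancement.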
KCNH2 3.1 block: KCNH2 3.1 (human) potassium channel inhibition | U2OS KCNH2 3.1, thallium flux FluxOr; hits give low values | activity change, % (tested at about 1.8 µM) | 340,000 compounds, 0.95% hits | AID 720553;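 active = maximum activity change below -70%; inconclusive = maximum activity change from -70% to -50%; inactive = maximum activity change above -50%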;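 also: thallium influx rate constant from kinetic fluorescence after stimulation buffer; % is scaled to controls: 0 for no effect and ±100 for the full control effect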
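Normalized rate constant (relative to positive and negative DMSO controls) derived from a 2 min kinetic fluorescence read after stimulation; U2OS cells expressing the 3.1 isoform via virus at 1.77 x 10^8 /mL.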
Numbers without * were called inactive; ? = inconclusive; / = no result shown.

SMILES	TRPML1 inh	TRPML1 ag	hERG WT inh	TRPV1 agonist	TRPV1 PAM	KCNH2 3.1 block
NC(=O)c1cc2ccc(O)cc2oc1=NCc1ccccc1	-15	59*	-22	22	1	10
CC1CCCCN1CC(=O)Nc1ccc(N2CCCCCC2)cc1 (configuration not stated)	-2	2	0	26	-10	?
COCCCNC(=O)Cn1c(=O)n(-c2cccc(C)c2)c(=O)c2c1c1cc(C)ccc1n2C	-14	-1	/	/	/	/
CCCSc1ncc(Cl)c(C(=O)Nc2c(C(=O)c3ccc(C)cc3)oc3ccccc23)n1	-4	0	/	/	/	/
O=S(Cc1ccc(Br)cc1)Cc1nnc(SCc2ccc(Br)cc2)n1-c1ccccc1 (configuration not stated)	-14	2	-16	-4	1	-74*
COc1cc(CN(C(=O)c2ccc(Cl)cc2)C2CCS(=O)(=O)C2)cc(OC)c1OC (configuration not stated)	4	2	/	/	/	/
CSc1ccc(C(=O)C2CCCN(Cc3cccc4nccnc34)C2)cc1 (configuration not stated)	-22	0	?	7	12	-108*
N#CC(C#N)=C1C=C2C=C(N3CCCCC3)CCC2CC1 (configuration not stated)	-26	109*	?	102*	0	-89*
O=C(NCC(c1ccco1)S(=O)(=O)c1cccs1)c1ccc(C(F)(F)F)cc1 (configuration not stated)	0	-1	/	/	/	/
CCN1CCN(c2oc(COc3ccc(-c4ccccc4)cc3)nc2C#N)CC1	-12	-1	29	11	4	-71*
O=C(C1=C(O)C(=O)N(CCc2ccccc2)C1c1ccncc1)c1cc2ccccc2o1 (configuration not stated)	-18	1	-7	3	5	-7
CCOC(=O)c1cc(C#N)c(SC)nc1-c1ccccc1	-1	4	-10	22	-16	-36
Cc1ccc(S(=O)(=O)Nc2ccccc2N2CCOCC2)cc1	-9	64*	0	6	-3	7
CCOC(=O)c1c(N2CCN(c3ccccc3)CC2)cc(C)nc1C	/	/	-48	17	-11	-97*
COc1ccc(C(=O)C2CCCN(Cc3cccn3-c3ccccn3)C2)cc1F (configuration not stated)	2	0	-96*	-2	13	-93*
COc1ccc2cc(CCNC(=O)c3cc4ccccc4o3)c(=O)[nH]c2c1	10	0	-80*	7	2	-4
COc1ccccc1NC(=O)CN1CCN(CC(=O)Nc2ccc(F)cc2)CC1	-9	0	-36	2	0	?
Cc1ccc(NC(=O)Nc2ccc3c(c2)nc(C)n3C)cc1	-9	0	4	-3	-12	/
O=C(Cc1ccccc1Nc1c(Cl)cccc1Cl)OCO/N=[N+](\[O-])N1CCCC1	43	4	/	/	/	/
c1ccc(-c2nnc(CN3CCN(c4ccccn4)CC3)o2)cc1	-8	2	/	/	/	/
O=C1c2ccccc2-c2onc3ccc(NCc4ccco4)c1c23	-15	21	-6	14	5	-13
Cc1ccc(N2CC(NC(=O)Cc3ccc(F)cc3)CC2=O)cc1C (configuration not stated)	-17	-1	/	/	/	/
O=C(OCc1ccccc1)/C(=C/c1cccc2ccccc12)NC(=O)c1ccccc1	14	2	-7	25	4	-26
COc1cccc(OC)c1OCCCCN1CCC(Cc2ccccc2)CC1	7	1	-8	2	-12	-71*
COC(=O)c1ccc2c(=O)n(CCc3ccc(S(N)(=O)=O)cc3)c(SCC(=O)C(C)(C)C)nc2c1	-9	2	/	/	/	/
SMILES	TRPML1 inh	TRPML1 ag	hERG WT inh	TRPV1 agonist	TRPV1 PAM	KCNH2 3.1 block
COc1cccc(CNC(=O)CCn2ccc3cc(S(=O)(=O)N4CCCC4)ccc32)c1	15	-1	11	89*	10	4
COc1ccc(N(CC(=O)N2CCN(Cc3ccc4c(c3)OCO4)CC2)S(=O)(=O)c2ccc(F)cc2)cc1	16	1	-44	0	-3	-86*
CCN1CCc2c(sc(NC(=O)Nc3ccc(Cl)c(Cl)c3)c2C(N)=O)C1	-17	81*	-133*	82*	15	-119*
COc1ccc(NC(=O)CC2C(=O)N(c3ccc(OC)cc3)C(=O)N2C(C)C)cc1 (configuration not stated)	3	0	-30	-3	5	-82*
COc1ccc(Nc2nc(C)nc3c2oc2ccccc23)c(OC)c1	-3	0	20	?	-2	8
CS(=O)(=O)N1CCN(C(=O)COc2ccccc2)CC1	7	0	3	2	-7	-13
